# Results published in the supplement of paper PMC7156485.
# ± gives the standard deviation of the averaged measurements.
# Tests used:
# Conditions in all cases: concentration: 10 µM; 24 h
# HCC1569 [1] = assay: cell number relative to DMSO (% of DMSO); higher = more cells (less growth inhibition / toxicity)
# In short: (§1)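 HCC1569 and TDF cells (800 per well, 384-well plates, RPMI with 10% FBS) were treated with compounds at 10 µM for 24 h at 37 °C, in triplicate. Cells were fixed in 3.7% formaldehyde and stained with a rabbit anti-H1.0 antibody, an AlexaFluor 647 secondary and DAPI; six fields per well were imaged at ×10. H1.0 nuclear intensity or cell number is expressed as percent of the plate DMSO control, taking the median of replicates. HCC1569 values were smoothed for positional effects.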
# TDF [2] = assay: as above
# In short: as §1
# TDF [3] = assay: H1.0 immunofluorescence intensity relative to DMSO (% of DMSO); higher = stronger H1.0 induction, active = 120 or more
# In short: as §1
# HCC1569 [4] = assay: H1.0 immunofluorescence intensity relative to DMSO (% of DMSO); higher = stronger H1.0 induction, active = 140 or more
# In short: as §1
# 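For H1.0 immunofluorescence intensity relative to DMSO in this document: TDF is a line of transformed human dermal fibroblasts of mesenchymal origin.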
# 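For cell number relative to DMSO in this document: TDF denotes transformed human dermal fibroblasts of mesenchymal origin.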
SMILES,cell number (HCC1569 [1]),cell number (TDF [2]),H1.0 immunofluorescence intensity (TDF [3]),H1.0 immunofluorescence intensity (HCC1569 [4])
CC(C)NCC(O)COc1ccc(CC(N)=O)cc1 (racemic),109,101,93.8 (inactive),88.2 (inactive)
Cl.Cl.NCCNc1ncc(C(N)=O)c(Nc2cccc(C(F)(F)F)c2)n1.O.O [Syk Inhibitor II],82.1,84.7,88.2 (inactive),148 (active)
CCCCCC(O)C=CC=O (racemic),99.2,109,93.8 (inactive),106 (inactive)
CC(C=CC1=C(C)CCCC1(C)C)=CC=CC(C)=CC(=O)O [13-cis-retinoic acid],102,100,88.5 (inactive),123 (inactive)
OC1(c2ccc(Cl)cc2)CCN(Cc2c[nH]c3ccccc23)CC1,94.6,93,106 (inactive),103 (inactive)
NCC1CCC(C(=O)O)CC1 (centres undefined) [Tranexamic acid],99.5,104,87.9 (inactive),111 (inactive)
CCN(CC)CCOC(=O)C1(C2CCCCC2)CCCCC1.Cl [Dicyclomine hydrochloride],100,96.7,99.8 (inactive),93.1 (inactive)
Cc1ccc(C)c(OCCCC(C)(C)C(=O)O)c1 [Gemfibrozil],103,99.1,91.8 (inactive),115 (inactive)
CCN(CC)CCCCNc1ncc2cc(-c3c(Cl)cccc3Cl)c(NC(=O)NC(C)(C)C)nc2n1,63.1,84.5,104 (inactive),115 (inactive)
CCCCN1CCCC[C@H]1C(=O)Nc1c(C)cccc1C.Cl,104,107,96.8 (inactive),108 (inactive)
NC(=S)c1ccc[n+](C2OC(COP(=O)([O-])OP(=O)(O)OCC3OC(n4cnc5c(N)ncnc54)C(OP(=O)([O-])O)C3O)C(O)C2O)c1.[Na+] (centres undefined) [Thio-NADP sodium],94.1,100,91.7 (inactive),104 (inactive)
CC12CCc3occc3C1CCC13CC(CCC12)C(O)(CO)C3 (centres undefined) [Cafestol],103,101,103 (inactive),88.2 (inactive)
N#CC(=Cc1ccc(O)c(O)c1)C(=O)NCc1ccccc1 [Tyrphostin AG 490],94.5,107,88.7 (inactive),99.7 (inactive)
COC(=O)C1=C(C)NC(C)=C(C(=O)OCCN(C)Cc2ccccc2)C1c1cccc([N+](=O)[O-])c1.Cl (centres undefined) [Nicardipine.HCl],96.8,100,98.7 (inactive),107 (inactive)
C[N+](C)(C)CCOC(=O)CCC(=O)OCC[N+](C)(C)C.O.O.[Cl-].[Cl-],103,104,92.5 (inactive),102 (inactive)
"CCN1CCCC1CNC(=O)c1cc(S(N)(=O)=O)ccc1OC (single isomer, unassigned; (-)) [(-)-Sulpiride]",99.4,101,90.9 (inactive),98.5 (inactive)
CN1CCN(CCCN2c3ccccc3Sc3ccc(Cl)cc32)CC1.O=C(O)C=CC(=O)O.O=C(O)C=CC(=O)O [Prochlorperazine dimaleate],83.7,105,110 (inactive),157 (active)
O=C(CCc1ccc(O)cc1)c1c(O)cc(O)cc1OC1OC(CO)C(O)C(O)C1O (centres undefined) [Phlorizine],101,99.3,102 (inactive),97.1 (inactive)
COc1ccc(C2(C#N)CCC(C(=O)O)CC2)cc1OC1CCCC1 (centres undefined),105,99.6,98.8 (inactive),90.2 (inactive)
CC(CN(C)C)CN1c2ccccc2Sc2ccc(C#N)cc21 (centres undefined),93.5,90.4,118 (inactive),108 (inactive)
O=c1ncnc2[nH][nH]cc1-2 [Allopurinol],103,109,97.1 (inactive),88.4 (inactive)
COC1C=COC2(C)Oc3c(C)c(O)c4c(c3C2=O)C(=O)C(=CNN2CCN(C)CC2)C(=C4O)NC(=O)C(C)=CC=CC(C)C(O)C(C)C(O)C(C)C(OC(C)=O)C1C (centres undefined) [Rifampicin],104.2 ± 0.92,106 ± 1.9,94.5 (inactive),103 (inactive)
CN1C(C(=O)Nc2ccccn2)=C(O)c2sccc2S1(=O)=O [Tenoxicam],100,87.8,95 (inactive),93.3 (inactive)
NCCS(=O)(=O)O [Taurine],98.1,112,96.4 (inactive),98.7 (inactive)
CC1OC(OC2C(O)CC(OC3C(O)CC(OC4CCC5(C)C(CCC6C5CCC5(C)C(C7=CC(=O)OC7)CCC65O)C4)OC3C)OC2C)CC(O)C1O (centres undefined) [Digitoxin],58.4,48.4,127 (active),121 (inactive)
CCCOc1ccc2nc(NC(=O)OC)[nH]c2c1 [Oxibendazole],62.8,9.31,157 (active),154 (active)

SMILES,cell number (HCC1569 [1]),cell number (TDF [2]),H1.0 immunofluorescence intensity (TDF [3]),H1.0 immunofluorescence intensity (HCC1569 [4])
CC1(C)C2CCC1(C(=O)O)C(=O)C2 (centres undefined) [Ketopinic acid],103,102,99.7 (inactive),88.3 (inactive)
COc1ccccc1OCCNCC(O)COc1cccc2[nH]c3ccccc3c12 (centres undefined) [Carvedilol],92.6 ± 15,104 ± 4.5,99.3 (inactive),106 (inactive)
Cc1cnc(NC(=O)C2=C([O-])c3ccccc3S(=O)(=O)N2C)s1.[Na+] [Meloxicam sodium],102,115,91.1 (inactive),97.1 (inactive)
CCC(C)C(=O)OC1CCC=C2C=CC(C)C(CCC3CC(O)CC(=O)O3)C21 (centres undefined) [Mevastatin],100.8 ± 0.37,87.1 ± 6.8,123 (active),95 (inactive)
"C=CCn1c(=O)c2c(nc(-c3ccc(S(=O)(=O)O)cc3)n2C)n(C)c1=O [1-Allyl-3,7-dimethyl-8-p-sulfophenylxanthine]",102,108,99.2 (inactive),105 (inactive)
Cc1ccccc1C(OCCN(C)C)c1ccccc1.Cl (centres undefined) [Orphenadrine hydrochloride],100,111,96.6 (inactive),97 (inactive)
Cc1ccc(S(=O)(=O)Cc2nc(-c3ccc(C(=O)NCc4cccnc4)cc3)oc2C)cc1,87,86.8,102 (inactive),127 (inactive)
O=C(NC(NC(=S)Nc1ccc(F)c([N+](=O)[O-])c1)C(Cl)(Cl)Cl)C(c1ccccc1)c1ccccc1 (centres undefined),58.2,58.3,108 (inactive),190 (active)
NNCCc1ccccc1.O=S(=O)(O)O [Phenelzine sulfate],103,102,95.3 (inactive),74.3 (inactive)
CN1CCc2ccccc2Cc2[nH]c3ccccc3c2CC1,104,108,92.4 (inactive),100 (inactive)
CCCc1cc(=O)oc2c(C(=O)N3CCCc4ccccc43)c(OC)cc(OC)c12,55.5,46.1,108 (inactive),159 (active)
O=c1c(-c2ccc(O)cc2)coc2cc(O)cc(O)c12,97.6,100,96.6 (inactive),104 (inactive)
O=C(O)CNC(=O)C(CS)Cc1ccccc1 (racemic) [DL-Thiorphan],105,95.5,93.4 (inactive),96.1 (inactive)
CC(C)NCC(O)c1ccc(NS(C)(=O)=O)cc1.Cl (centres undefined) [Sotalol.HCl],102,111,88.1 (inactive),99 (inactive)
CC(C)NCC(O)COc1ccc(CCOCC2CC2)cc1.Cl (centres undefined) [Betaxolol hydrochloride],102,122,95.4 (inactive),89.4 (inactive)
NC(=O)c1cccc(NC(=O)/C=C/c2c[nH]c3ccccc23)c1 [(E)-3-(3-(1H-indol-3-yl)acrylamido)benzamide],97.9,103,88 (inactive),118 (inactive)
O=C(CCN1CCN(C(=O)OCc2cc(Cl)cc(Cl)c2)CC1)c1ccc2[nH]c(=O)oc2c1,70.5,104,87.1 (inactive),168 (active)
"CCCCCC#CCC(O)C=CC=CC=CC(O)CCCC(=O)O (centres undefined) [14,15-Dehydroleukotriene B4]",101,96.7,105 (inactive),101 (inactive)
CS(=O)(=O)c1ccc(-c2cc(Br)sc2-c2ccc(F)cc2)cc1,99.9,100,96.8 (inactive),95.6 (inactive)
CC1=C(C)C(=O)C(C(CCCCCC(=O)O)c2ccccc2)=C(C)C1=O (centres undefined) [Seratrodast],107,104,99.3 (inactive),82.5 (inactive)
COc1cc2ncnc(Nc3ccc(F)c(Cl)c3)c2cc1OCCCN1CCOCC1,80.2,101,105 (inactive),112 (inactive)
"CC(=O)C1=C(O)C=C2Oc3c(C(C)=O)c(O)c(C)c(O)c3C2(C)C1=O (single isomer, unassigned; (+)) [(+)-Usnic acid]",100,109,96.7 (inactive),91.2 (inactive)
CC1CCC2(C(=O)O)CCC3(C)C(=CCC4C5(C)CC(O)C(O)C(C)(CO)C5C(O)CC43C)C2C1C (centres undefined) [Madecassic acid],105,102,91.6 (inactive),91.7 (inactive)
CC(C)c1ccc2oc3nc(N)c(C(=O)O)cc3c(=O)c2c1,104,109,97.3 (inactive),92.5 (inactive)
"Nc1nc2ccc(Cl)cc2n2c(-c3ccccc3)nnc12 [8-chloro-1-phenyl[1,2,4]triazolo[4,3-a]quinoxalin-4-ylamine]",104,102,93.9 (inactive),99 (inactive)
